# TWEAK-Fn14 inh: TWEAK-Fn14 signaling inhibition; TWEAK-stimulated Fn14 reporter cells, luciferase luminescence, 8 h; inhibition, % at 10 µM; 360,000 compounds, 2% hits; AID 1159606; in the data active means inhibition above about 50%
# LGR2 antag: blocks bursicon-induced cAMP signaling via Drosophila LGR2; inhibition, % at 9.99 µM; 380,000 compounds, 0.35% hits; HEK293 LGR2, CRE-luciferase, bursicon-stimulated, 4 h; AID 720647;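 active means drop in luminescence signal, shown as inhibition above about 50% in the replicate tests, limit read from the data, passing the limit was not always enough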;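 further: agonist challenge used bursicon conditioned medium at about half maximal strength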
# TROY NFkB inh: TROY signaling inhibition; Q293 LMP1-TROYcd NF-kB luciferase reporter, 4 h; inhibition, % at 10 µM; 360,000 compounds, 0.98% hits; AID 1347056;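 active means compounds whose plate-normalised and pattern-corrected inhibition of the luciferase reporter signal at the single screening dose is 50% or more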
# HSF1 activator: increases HSF-1 driven luciferase reporter signal | NIH3T3-HGL HSF-1 luciferase reporter, MG132, 8 h; 100% = twice DMSO control signal | activation, % at 9 µM | 300,000 compounds, 1.7% hits;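 active means mean replicate activation of at least 50% with a set share of replicates each reaching 50%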;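 further: 0% = median of the neutral control wells and 100% = twice that signal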
# HSF1 inh: HSF1 inhibition. NIH3T3-HGL HSE-luciferase, MG132-induced, luminescence 8 h; active compounds read low. activity change, negative = inhibition, % at 7.5 µM (by protocol). 300,000 compounds, 0.77% hits. AID 2098;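 active means more than half of replicate wells show activity change below -50%, luminescence cut by over half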;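 further: luciferase reports HSF-1 transcriptional activity via heat shock element; 0% = median of DMSO wells and -100% = zero luminescence signal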
# EBV LMP1 NFkB: reduces LMP1-driven NF-kappaB luciferase signal; LMP1-induced NF-kappaB luciferase reporter cells, luminescence; inhibition, % at 12.5 µM; 350,000 compounds, 0.69% hits; in the data active means inhibition above about 41%;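 further: 0% = neutral control wells and 100% = reference inhibitor control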
# Active calls of the source: *; u = inconclusive; x = no result given. In the library only some 3.6% were active in any assay of this set; here they are far more common.
SMILES,TWEAK-Fn14 inh,LGR2 antag,TROY NFkB inh,HSF1 activator,HSF1 inh,EBV LMP1 NFkB
O=C(O)c1ccc(NC2=C(Cl)C(=O)c3ccccc3C2=O)cc1,43,10,42,-39,u,-1
CC1(C)CC[C@]2(C(=O)O[C@@H]3O[C@H](CO)[C@@H](O)[C@H](O)[C@H]3O)CC[C@]3(C)C(=CCC4[C@@]5(C)CC[C@H](O[C@@H]6O[C@H](C(=O)O)[C@@H](O[C@H]7OC[C@@H](O)[C@@H](O)[C@@H]7O)[C@H](O)[C@H]6O)C(C)(C)C5CC[C@]43C)[C@@H]2C1 (some centres not stated),9,-7,-11,x,x,0
C[C@@H]1CN([C@@H](C)CO)C(=O)c2cccc(NC(=O)NC3CCCCC3)c2O[C@H]1CN(C)C(=O)Nc1ccc2c(c1)OCO2,x,-8,x,x,x,x
CC(C)c1ccc(NC(=O)COc2ccc(F)cc2C(=O)c2cnn(-c3ccccc3)c2)cc1,25,-33,10,60*,34,-112
Cc1ccc2[nH]cc(CCNC(=O)CN3C(=O)c4ccccc4C3=O)c2c1,7,x,9,73*,24,-10
c1ccc(COc2cccc(-c3cc4nc(NCCOc5ccccc5)ccn4n3)c2)cc1,27,-3,-8,x,x,x
O=C(COC(=O)c1ccccc1SCC(=O)N1CCCC1)NC1CCS(=O)(=O)C1 (configuration not stated),-8,3,-22,-78,-71*,-3
COc1ccc(NC(=O)Nc2ccc3c(c2)CC(=O)N([C@H](C)CO)C[C@@H](C)[C@@H](CN(C)CC2CC2)O3)cc1,x,11,x,x,x,x
COc1ccc(/C=C2\CC/C(=C\c3ccc(OC)c(OC)c3)C2=O)cc1OC,56*,-4,22,63*,29,3
CCOC(=O)c1cn[nH]c1C(F)(F)F,0,-4,-7,57*,26,1
COc1ccc(NC(=O)/C(C#N)=C\c2cc(C)n(-c3ccc4c(c3)OCO4)c2C)cc1,51*,9,21,-11,-12,7
CCS(=O)(=O)N[C@H]1C=C[C@@H](CC(=O)NC2Cc3ccccc3C2)O[C@@H]1CO,x,1,x,x,x,x
O=C([C@@H]1[C@@H](CO)[C@@H]2Cn3c(ccc(-c4cccnc4)c3=O)[C@@H]2N1CCC(F)(F)F)N1CCOCC1,x,-17,x,x,x,x
COc1ccc(NC(=O)Nc2ccc3c(c2)[C@@H]2C[C@@H](CC(=O)NCC4CC4)O[C@H](CO)[C@@H]2O3)cc1,x,6,x,x,x,x
Cn1cnc(S(=O)(=O)N[C@H]2CC[C@@H](CC(=O)Nc3ccccc3)O[C@@H]2CO)c1,x,14,x,x,x,x
O=S(=O)(Nc1nc2ccccc2[nH]1)c1ccccc1,13,x,-5,-1,1,12
CO[C@@H]1CN(C)C(=O)c2cc(NC(C)=O)ccc2OC[C@@H](C)N(Cc2ccccn2)C[C@@H]1C,x,17,x,x,x,x
O=C(NCC[C@@H]1CC[C@H](NS(=O)(=O)c2ccc(F)cc2)[C@H](CO)O1)Nc1ccc(Cl)cc1,x,-1,x,x,x,x
C[C@@H]1CN([C@@H](C)CO)C(=O)c2cccc(NS(=O)(=O)c3cn(C)cn3)c2O[C@H]1CN(C)Cc1ccc(C(F)(F)F)cc1,x,2,x,x,x,x
CCOc1ccc(OCc2ccc(C(=O)NN=Cc3ccc[nH]3)cc2)cc1,52*,8,10,x,x,10
CNC[C@H]1Oc2c(NC(=O)Nc3ccccc3)cccc2C(=O)N([C@H](C)CO)C[C@@H]1C,x,-8,x,x,x,x
O/N=C/c1ccc(OCc2ccccc2)c(Br)c1,-23,-86,-45,66*,47,1
C[C@H]1CN([C@@H](C)CO)C(=O)CCCn2nncc2CO[C@H]1CN(C)Cc1ccc(C(F)(F)F)cc1,x,15,x,x,x,x
CCn1c(CC(C)C)n[nH]c1=S,-15,x,6,59*,25,-4
CCN1C(=O)/C(=C\c2ccc3c(c2)OCO3)C(C(=O)OC)=C1C,14,x,-24,63*,26,-8
SMILES,TWEAK-Fn14 inh,LGR2 antag,TROY NFkB inh,HSF1 activator,HSF1 inh,EBV LMP1 NFkB
CCCN1[C@@H]2c3cccc(=O)n3C[C@@H]2[C@@H](CO)[C@@H]1C(=O)N[C@H](C)c1ccccc1,x,1,x,x,x,x
Cc1ccc(S(=O)(=O)N(C)C[C@H]2OCCCC[C@@H](C)Oc3ccc(NC(=O)NC4CCCCC4)cc3C(=O)N([C@@H](C)CO)C[C@H]2C)cc1,x,-4,x,x,x,x
Cc1ccc2nc(SCC(=O)Nc3cccc(S(=O)(=O)NC4=NCCCCC4)c3)[nH]c2c1,5,4,13,112*,54,6
O=C(Oc1c(CN2CCOCC2)cc(Cl)c2cccnc12)c1ccc(F)cc1,34,x,17,-15,-5,58*
Cc1noc(C)c1NC(=O)N(C)C[C@H]1Oc2c(NC(=O)Nc3ccc(C(F)(F)F)cc3)cccc2C(=O)N([C@@H](C)CO)C[C@H]1C,x,-23,x,x,x,x
N#Cc1ccc(CSc2nc(N)cc(=O)[nH]2)cc1,72*,-6,18,2,11,17
O=C(Cc1ccccc1)N1CC(=O)N2[C@H](C1)[C@@H](c1ccc(Br)cc1)[C@@H]2CO,x,-6,x,x,x,x
O=C(CN1CCOCC1)NCC[C@H]1CC[C@@H](NC(=O)Nc2ccc(C(F)(F)F)cc2)[C@@H](CO)O1,x,9,x,x,x,x
O=C(NC(=S)Nc1ccc(S(=O)(=O)NC2CCCCC2)cc1)c1cccs1,53*,3,17,-39,-18,21
C[C@@H]1CN([C@@H](C)CO)C(=O)Cc2cc(NC(=O)Cn3cnnn3)ccc2O[C@H]1CN(C)Cc1ccc(Oc2ccccc2)cc1,x,5,x,x,x,x
CCC(=O)N(C)C[C@@H]1Oc2cc(C#CC3(O)CCCC3)ccc2S(=O)(=O)N([C@H](C)CO)C[C@@H]1C,x,4,x,x,x,x
C[C@@H]1CN([C@H](C)CO)C(=O)c2cc(N(C)C)ccc2O[C@@H](C)CCCCO[C@H]1CN(C)C(=O)c1ccccc1,x,13,x,x,x,x
COc1ccc(S(=O)(=O)n2c([N+](=O)[O-])cnc2C)cc1OC,-1,-3,15,5,-1,8
COc1ccc(-c2cc(NC(C)=O)c3ncc(-c4cccc(C(C)=O)c4)n3c2)cc1OC,4,10,62*,x,x,x
C[C@@H]1CN([C@H](C)CO)S(=O)(=O)c2ccc(-c3cccc(F)c3)cc2O[C@H]1CN(C)S(C)(=O)=O,x,10,x,x,x,x
CCOc1cc(C(c2c(C)[nH][nH]c2=O)c2c(C)[nH][nH]c2=O)cc(Br)c1OC,5,16,-2,-76,-69*,19
C=CCN1c2ccccc2[C@]23C[C@@H](C(=O)OC)N(C(=O)c4ccc(Br)cc4)C2=NC(C(=O)OC)=C(C(=O)OC)[C@H]13,61*,7,31,-75,-69*,3
CN(C)CCN(Cc1ccc(Cl)cc1)c1ccccn1,-8,11,-3,-14,-4,52*
O=C(C[C@@H]1CC[C@@H](NS(=O)(=O)c2cccc(F)c2)[C@@H](CO)O1)NCc1ccc2c(c1)OCO2,x,21,x,x,x,x
Oc1ccc(Cl)cc1Sc1cc(Cl)ccc1O,73*,x,62*,x,x,1
CCNC(=O)C(=O)N/N=C/c1cc([N+](=O)[O-])ccc1O,0,-12,0,-5,-10,10
COCCCNC(=O)c1ccc2nc(Cc3ccc(OC)cc3)oc2c1,-3,-58,-61,31,17,-35
CCN1CCN(Cc2ccc(NC(=O)Nc3ccccc3)cc2)CC1,60*,x,53*,-49,-42,13

# From PubChem
